Bioassay records as filed in PubChem.
Hits are enriched below; roughly 6.1% of the tested compounds scored in any of these assays.
Cdc25B inh = inhibitors of human Cdc25B phosphatase; P30305; AID 368; 65,000 compounds, 0.1% hits; recombinant Cdc25B, OMFP fluorescence Ex485/Em525; inhibition, %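 (compounds tested at 10 µM final in the well)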; in the data active = inhibition above about 50%
Target sequence (P30305 whole entry, looked up): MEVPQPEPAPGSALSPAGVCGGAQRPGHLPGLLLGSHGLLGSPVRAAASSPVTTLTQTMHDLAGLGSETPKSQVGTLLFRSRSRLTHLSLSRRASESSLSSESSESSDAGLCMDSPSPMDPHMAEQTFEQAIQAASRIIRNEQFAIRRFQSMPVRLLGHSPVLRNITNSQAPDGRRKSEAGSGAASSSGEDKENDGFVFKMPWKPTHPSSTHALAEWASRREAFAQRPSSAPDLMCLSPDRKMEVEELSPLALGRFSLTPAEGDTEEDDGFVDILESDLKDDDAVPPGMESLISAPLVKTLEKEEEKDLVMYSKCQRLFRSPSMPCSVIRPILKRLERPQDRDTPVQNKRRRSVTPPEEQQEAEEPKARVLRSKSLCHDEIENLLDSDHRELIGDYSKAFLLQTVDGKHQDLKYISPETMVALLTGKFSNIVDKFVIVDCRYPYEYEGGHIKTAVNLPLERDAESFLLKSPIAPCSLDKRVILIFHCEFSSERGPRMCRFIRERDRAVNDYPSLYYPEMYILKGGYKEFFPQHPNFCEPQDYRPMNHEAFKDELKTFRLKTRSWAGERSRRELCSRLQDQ
MMP13 inh = inhibitors of human MMP13 | P45452 | MMP-13 fTHP FRET cleavage, Mca fluorescence | inhibition, % at 4 µM | 65,000 compounds, 0.07% hits | AID 570;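 active = inhibition above the mean of compound-free control plate wells plus 3 SD, cut at about 14% in these data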;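 note: 0% = DMSO wells and 100% = wells with reference MMP-13 inhibitor after basal subtraction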
Hsp90 block = displaces geldanamycin probe from tumor Hsp90 | P07900 | NCI-N417 lysate Hsp90, Cy3B-geldanamycin FP displacement | inhibition, % at 30 µM | 64,000 compounds, 0.35% hits;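 active = inhibition above 50%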;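 note: 0% = tracer plus lysate wells and 100% = tracer alone without lysate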
M1 antag = blocks the rat M1 muscarinic receptor response to acetylcholine; 64,000 compounds, 3.4% hits; AID 628; CHO-M1 cells, Fluo-4 calcium, ACh EC80 antagonist mode; stronger effect = lower value; P08482; B-score at 10 µM;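 active = calcium fluorescence response, raw or row-and-column corrected B-score, differing from the plate sample mean either way at a set confidence level, mostly lower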
MKP-1 inh = inhibitors of human MKP-1 phosphatase; recombinant MKP-1, OMFP hydrolysis fluorescence; 65,000 compounds, 0.15% hits; AID 374; P28562; inhibition, %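 (compounds tested at a single concentration somewhere between 10 and 100 µM)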;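 active = inhibition above about 50%, limit read from the data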;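 note: 0% = DMSO max control wells and 100% = wells with enzyme stopped by NaOH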
M1 agonist = M1 muscarinic receptor agonism; CHO-M1 cells, Fluo-4 calcium fluorescence, agonist mode; stronger effect = higher value; B-score at 10 µM; 64,000 compounds, 3% hits;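 active = fluorescence rise, raw or as B-score row- and column-corrected plate score, outside the 99.7% band of its plate's samples, either direction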
Active calls of the source: *; ? = inconclusive; · = no result shown.

SMILES	Cdc25B inh	MMP13 inh	Hsp90 block	M1 antag	MKP-1 inh	M1 agonist
CCOC(=O)CSc1nnc(CNc2ccc(Cl)cc2)n1-c1ccccc1	-2	2	0	-0.37	11	-1.3
Cc1nnc(Oc2ccccc2F)c2ccccc12	-8	2	2	-0.1	13	0.2
O=c1c2ccccc2c(C=NCCO)c(O)n1-c1ccccc1	1	15*	0	0.49	-13	0.015
Cc1ccc(CN(CC(=O)NCCc2ccccc2)C(=O)CCCC(=O)Nc2cc(C)on2)cc1	-7	6	4	-0.013	6	0.1
COC(=O)c1[nH]c2ccc(Cl)cc2c1NC(=O)C1CC1	84*	-39	-7	-0.0022	-8	-0.34
CCOC(=O)/C=C/S(=O)(=O)c1ccc(NC(C)=O)cc1	-1	7	0	1.9*	2	-0.79
CCOC(=O)N1CCN(C(=O)CSc2nnc(-c3ccc(C)c(C)c3)o2)CC1	3	6	2	-0.49	-6	0.0053
C=CCn1c(SCC(=O)C(C)(C)C)nnc1-c1ccccn1	-3	2	-1	0.43	6	-0.38
COc1ccc(C(=O)Nc2ccc(S(=O)(=O)Nc3nccnc3OC)cc2)cc1OC	7	2	-5	-19*	-2	25*
CC(C)c1nc2oc3c(NCc4ccccn4)ncnc3c2c2c1COC(C)(C)C2	9	-12	1	0.42	22	4.6*
Cc1cc(C)c(S(=O)(=O)Nc2ccc[nH]c2=O)c(C)c1	-9	1	-13	0.092	-5	0.27
CCOC(=O)N1CCN(C(=O)c2cccc(OC)c2OC)CC1	-14	-1	-13	0.044	8	-0.036
COc1ccc(F)cc1S(=O)(=O)N1CCN(Cc2ccc3c(c2)OCO3)CC1	-1	3	0	-0.37	5	-0.49
CC(=O)NC(Cc1ccc(F)cc1)C(=O)N1CCN(C(=O)NCc2ccccc2)CC1 (configuration not stated)	-5	0	0	1.3	9	0.76
O=C1CC(NCc2ccco2)C(=O)N1CCc1ccccc1 (configuration not stated)	53*	-3	-11	-0.04	-6	0.006
CCc1sc(C(=O)NCc2cc(C)n(C)n2)cc1Br	10	-3	·	-0.038	7	-5.1*
Cc1ccc(NCc2nnc(SCC(=O)OC3CCCCC3)o2)c(C)c1	-12	6	0	-0.052	7	1.2
CC(=O)Oc1c(S(=O)(=O)c2ccc(C)cc2)c(C)nn1C(C)(C)C	-3	2	-1	2.3*	30	3.5
CCOC(=O)CNc1c(-c2ccc(O)cc2)nc2ccc(Cl)cn12	5	-2	9	-1.4	-15	7.8*
COCc1nnc(NC(=O)c2ccc(NC(=O)C(C)C)cc2)s1	-8	15*	2	0.87	-9	0.2
CS(=O)(=O)NCC(c1cccnc1)N1CCN(c2ccc(F)cc2)CC1 (configuration not stated)	14	-6	-2	0.62	-6	0.008
CCN(CC)S(=O)(=O)c1cccc(-c2nnc(SCC(=O)c3cc(C)n(C4CC4)c3C)o2)c1	-17	-2	-5	-0.61	9	3.2*
CCCCCn1c(SCC#N)nc2cc(C(=O)NCC3CCCO3)ccc2c1=O (configuration not stated)	-11	0	-3	0.0015	?	2.5*
CCn1c(SCC(=O)C(C)(C)C)nnc1-c1ccccn1	-10	16*	1	·	7	·
CCC(=O)OCC(=O)c1c(N)n(Cc2ccccc2)c(=O)n(C)c1=O	0	-6	-6	0.64	20	-0.29
SMILES	Cdc25B inh	MMP13 inh	Hsp90 block	M1 antag	MKP-1 inh	M1 agonist
O=S(=O)(c1cccs1)N1CCCc2ccccc21	-1	2	-3	0.93	5	0.093
Cc1ccc2nc3c(cc(C#N)c(=N)n3CC3CCCO3)c(=O)n2c1 (configuration not stated)	-2	5	2	-1.4	0	9*
Cc1cc(NCCCN2CCOCC2)n2nc(C)c(-c3ccccc3)c2n1	2	-10	-1	-0.084	-7	0.93
Cn1c(=O)c2c(SCC(=O)N3CCN(c4ccccc4)CC3)nc(C3CC3)nc2n(C)c1=O	-4	-1	-2	-2.3*	14	4.8*
Cc1csc(N(C(=O)c2cccc(S(=O)(=O)N(C)C)c2)c2ccccc2)n1	-13	1	-4	-0.47	2	2.2
CCCOc1cccc(C(=O)Nc2cccnc2)c1	-2	2	-1	-0.082	-9	-0.75
CCc1cc(-c2[nH]ncc2-c2ccc3c(c2)OCO3)c(O)cc1O	12	-5	96*	-0.0031	15	3.2
COc1ccccc1NC(=O)C1=C(C)NC2=C(C(=O)CCC2)C1c1ccc2c(c1)OCO2 (configuration not stated)	-4	-22	0	0.21	-3	-0.029
O=C(NCCCn1ccnc1)c1noc2c1CCc1ccccc1-2	-4	3	63*	0.22	1	-0.079
CC1CCCCN1S(=O)(=O)c1ccc(NC(=O)CSc2nnnn2C)cc1 (configuration not stated)	-9	5	1	0.052	3	-1.5
Oc1ccccc1O	·	·	52*	·	·	·
CCOC(=O)N1CCC(NC(=O)CSCc2nc(-c3sccc3C)oc2C)CC1	-12	-39	98*	0.58	3	-1.8
Cc1[nH]c2c(Cl)cccc2c(=O)c1CN1CCCC1	63*	-1	-1	-0.048	-2	-0.57
O=C(CCCCCn1c(=S)[nH]c2cc3c(cc2c1=O)OCO3)N1CCN(Cc2ccccc2)CC1	-25	4	-4	-0.47	25	-0.049
Cc1ccc(S(=O)(=O)Nc2ccc3oc(=O)sc3c2)c(C)c1	14	2	56*	-0.69	-14	-0.56
Cc1ccc(S(=O)(=O)N(C)Cc2ccc(-c3nnc4n3CCC4)cc2)cc1	23	2	0	2.6*	4	0.57
Cc1cccc(-c2nnc(SCc3nc4ccccc4[nH]3)n2Cc2ccco2)c1	1	2	-2	-0.9	-6	0.72
Cc1cc(C)c2c(n1)nn1c(NCCCn3ccnc3)cc(C)nc21	-11	-155	-1	-3.3*	16	0.26
O=C(c1ccccc1NS(=O)(=O)c1ccc(Br)s1)N1CCOCC1	-1	4	-3	-0.13	4	0.16
COc1cccc(-c2nc(N3CCC(C)CC3)c3ccccc3n2)c1O	-17	2	2	2.2*	-27	-0.62
O=C(c1cn(-c2ccccc2)nc1-c1ccncc1)n1nnc2ccccc21	-13	-6	-5	-1.5	3	0.73
Cc1ccc(-n2c(=O)c3c4c(sc3n3c(C)nnc23)COC(C(C)C)C4)cc1 (configuration not stated)	-30	-1	-2	-0.36	-5	1.2
O=C(O)CN1C(=O)Nc2ccc(Br)cc2C1c1ccccc1 (configuration not stated)	2	4	·	0.79	16	0.004
